# Hits are enriched below; roughly 2.5% of the tested compounds scored in any of these assays.
# Pol kappa inh = blocks human DNA polymerase kappa activity. Potency, µM (top dose mostly 107 µM), inactives show at the highest dose activity, negative = inhibition, hits mostly inhibitors. AID 588579. 0.53% of 400,000 active. purified Pol kappa, fluorescent DNA synthesis assay, 10 min; further: on the % scale 0 is the no-effect control and ±100 the full control effect
#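 50 nM final substrate added after 15 min RT preincubation of 10 nM Pol kappa with compound; fluorescence read at 0 and 10 min.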
# POLH inh = DNA polymerase eta (human) inhibition. Potency, µM (series often up to 114 µM), inactives show top-dose activity change, negative = inhibition, hits mostly inhibitors. Q9Y253. AID 588591. 1.2% of 390,000 active. recombinant Pol eta, fluorescent DNA replication assay; further: on the % scale 0 is the no-effect control and ±100 the full control effect
#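 Pol eta at 10 nM preincubated with compounds 15 min at room temperature; reaction started with fluorescent substrate (50 nM final) and read kinetically at 0 and 10 min.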
# WRN inhibitor = WRN helicase (human) inhibition; AID 651768; WRN helicase unwinding, fluorescent forked duplex, kinetic; Potency, µM (highest dose often 114 µM), for the others: at the top dose activity change, negative = inhibition, most hits filed as inhibitors; Q14191; 0.46% of 360,000 active; further: on the % scale 0 is the no-effect control and ±100 the full control effect; nearly all actives have a fitted effect of over 55% in size
# Target sequence (Q14191 whole entry, looked up): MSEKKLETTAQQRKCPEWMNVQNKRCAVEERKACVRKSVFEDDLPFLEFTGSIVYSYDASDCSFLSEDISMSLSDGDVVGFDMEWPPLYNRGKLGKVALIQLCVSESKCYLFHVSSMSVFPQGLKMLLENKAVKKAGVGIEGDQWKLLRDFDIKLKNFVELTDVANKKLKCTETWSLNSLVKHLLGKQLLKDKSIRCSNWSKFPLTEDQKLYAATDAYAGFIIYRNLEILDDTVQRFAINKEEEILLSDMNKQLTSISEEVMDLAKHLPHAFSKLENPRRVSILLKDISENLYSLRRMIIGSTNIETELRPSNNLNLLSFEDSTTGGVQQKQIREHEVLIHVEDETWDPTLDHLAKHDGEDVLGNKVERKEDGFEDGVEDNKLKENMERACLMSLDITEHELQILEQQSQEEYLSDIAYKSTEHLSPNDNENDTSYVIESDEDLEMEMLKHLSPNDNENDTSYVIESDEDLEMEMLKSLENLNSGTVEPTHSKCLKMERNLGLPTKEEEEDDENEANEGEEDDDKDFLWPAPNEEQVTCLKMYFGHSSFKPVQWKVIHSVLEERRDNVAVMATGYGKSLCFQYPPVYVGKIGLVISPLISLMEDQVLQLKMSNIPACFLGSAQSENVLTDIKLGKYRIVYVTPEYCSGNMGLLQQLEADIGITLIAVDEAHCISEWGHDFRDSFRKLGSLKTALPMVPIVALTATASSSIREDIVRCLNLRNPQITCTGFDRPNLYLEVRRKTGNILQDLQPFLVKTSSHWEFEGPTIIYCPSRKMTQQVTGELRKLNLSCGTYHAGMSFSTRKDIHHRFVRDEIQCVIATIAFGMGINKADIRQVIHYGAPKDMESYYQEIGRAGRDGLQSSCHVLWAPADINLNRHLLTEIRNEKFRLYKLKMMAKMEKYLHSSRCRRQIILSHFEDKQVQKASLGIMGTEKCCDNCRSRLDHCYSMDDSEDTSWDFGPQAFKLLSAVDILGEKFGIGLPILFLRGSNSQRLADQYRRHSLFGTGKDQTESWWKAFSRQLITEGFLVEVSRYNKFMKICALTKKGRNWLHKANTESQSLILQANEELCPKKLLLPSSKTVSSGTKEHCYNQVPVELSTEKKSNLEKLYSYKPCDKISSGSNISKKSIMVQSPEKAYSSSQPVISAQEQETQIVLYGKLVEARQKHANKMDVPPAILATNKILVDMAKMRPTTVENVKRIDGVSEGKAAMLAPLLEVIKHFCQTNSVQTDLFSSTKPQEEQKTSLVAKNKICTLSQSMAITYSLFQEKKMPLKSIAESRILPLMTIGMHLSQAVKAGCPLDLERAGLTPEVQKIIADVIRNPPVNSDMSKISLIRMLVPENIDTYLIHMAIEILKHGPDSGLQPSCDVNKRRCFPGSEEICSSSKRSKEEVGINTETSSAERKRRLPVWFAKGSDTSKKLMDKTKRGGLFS
#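 Enzyme (20 nM final) and test compound sit together 15 min at room temperature before substrate addition. Substrate is a single-forked duplex oligonucleotide (100 nM) labelled with fluorophore and quencher, with 2 mM ATP; helicase unwinding raises red fluorescence, read kinetically.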
# L3MBTL1 inh = blocks human L3MBTL1 | Q9Y468 | AlphaScreen L3MBTL1–H3K9me1 peptide binding | Potency, µM (highest dose often 57.1 µM), inactives show at the highest dose activity, negative = inhibition, actives largely listed as inhibitors | 0.66% of 230,000 active | AID 485360; further: on the % scale 0 is the no-effect control and ±100 the full control effect; nearly all actives have a fitted effect of over 60% in size
#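 Displacement of a biotinylated histone H3(1-15) peptide monomethylated at Lys9 (75 nM) from L3MBTL1 (50 nM) was measured by AlphaScreen after a 30 min room-temperature compound incubation; cefsulodin titration served as intraplate control.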
# POLI inh = inhibitors of human DNA polymerase iota | 1% of 390,000 active | Potency, µM (titrated, usually from 115 µM), inactives show top-dose activity, negative = inhibition, actives largely listed as inhibitors | Pol iota fluorescent replication assay, 10 min | Q9UNA4
#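 Pol iota at 10 nM preincubated 15 min with compounds at room temperature; reaction started with fluorescent substrate, 50 nM final. Fluorescence read kinetically at 0 and 10 min; buffer-only wells as negative control.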
# POLB inh = inhibitors of human DNA polymerase beta; AID 485314; 1.3% of 340,000 active; Potency, µM (highest dose often 114 µM), for the others: at the top dose activity change, negative = inhibition, usual class: inhibitors; Pol beta primer extension/strand displacement, fluorescence kinetic; further: on the % scale 0 is the no-effect control and ±100 the full control effect
#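 Pol beta (10 nM) was preincubated with compound for 15 min at room temperature. The reaction was then started with 50 nM substrate and read immediately and after a further 10 min at room temperature.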
# Starred values were filed as active, the others as inactive; ? = inconclusive; · = no result given; [ ] = remark or other dose. The call rests on the fitted dose curve; in most records, active means well fitted curve in the direction sought with a large enough effect; inconclusive means small, poorly fitted or top-dose-only effect, or another doubt; inactive means no such curve, though single readings can be large; an effect the other way counts as inactive or inconclusive. Potency means the concentration at half of the fitted maximal effect.
SMILES,Pol kappa inh,POLH inh,WRN inhibitor,L3MBTL1 inh,POLI inh,POLB inh
CCOC(=O)NC1(NC(C)C)Oc2ccccc2O1,11%,-15%,3%,·,?,5%
COc1ccc(C(=O)C[n+]2cccc(Br)c2)cc1,-8%,-6%,?,2%,8%[58.9 µM],-2%
CC(C)(C)c1ccccc1OCCCCCNCCO,5%,-4%,-16%[11.6 µM],2%,71µM*,-10%
CCOc1cc(/C=C2\C(=O)N(Cc3ccc(C)cc3)C(C)=C2C(=O)OC)ccc1O,-12%,-7%,79µM*,-15%,-1%,-1%
COc1cccc(NC(CNS(=O)(=O)c2ccc(Cl)cc2)c2ccccc2)c1 (stereo not given),-3%,·,·,·,9%,0%
Cc1ccc(/C=C/C(=O)Nc2nccs2)o1,3%,-3%,3%,-16%,64%,86%
COC(=O)Cc1nnc(SCC(=O)Nc2ccccc2)c2ccccc12,-2%,-8%,0%,·,-10%,19%
O=C1NC(=O)/C(=C/c2cccc3ccccc23)S1,-14%,-4%,-10%,-6%,?,16%
CCOC(=O)c1cc2c(=O)n3ccccc3nc2n(Cc2ccco2)c1=NC(=O)c1cccnc1,-38%,?,?,-5%,?,18µM*
COc1ccc(/C=N/NC(=O)c2cc(=O)[nH]c3ccccc23)cc1OC,-9%,7%,-2%,·,-8%,-15%
CC(C)(CO)NS(=O)(=O)c1ccc2c(c1)C(=O)c1cc(S(=O)(=O)NC(C)(C)CO)ccc1-2,4%,-8%,-7%,·,37%,-2%
CCc1ccc(NC(=O)c2ccc3c(c2)C(=O)N(Cc2ccco2)C3=O)cc1,50µM*,20µM*,-27%,?,?,20µM*
CCN(CC)S(=O)(=O)c1cc(NS(=O)(=O)c2cccc(Cl)c2Cl)ccc1C,-20%,-16%,-7%,-3%,-4%,-30%
O=C(CSc1ccc2nnc(-c3cccc(F)c3)n2n1)NCc1ccco1,-39%,0%,-19%,-2%,?,79µM*
COc1ccccc1-c1cc(C(F)(F)F)nc(S(=O)(=O)CCCC(=O)NCc2ccc(F)cc2)n1,-2%,-3%,-11%,0%,130%,-1%
O=C(O)CSC1=NS(=O)(=O)c2ccccc21,?,·,·,·,89µM*,·
COc1cccc(NC(=O)Cn2nnc(-c3nc(-c4ccccc4)no3)c2N)c1,-11%[60.1 µM],-4%,·,·,89µM*,18µM*
Clc1ccc2c(N/N=C/c3ccccc3Br)ccnc2c1,0%,-1%,?,2%,-12%,22µM*
COCCN1C[C@@H](CO)O[C@@H](n2cnc3c(N4CCN(C)CC4)ncnc32)C1,·,·,-4%,·,·,·
Cc1cc(C)c(S(=O)(=O)NCCSCc2ccco2)c(C)c1,?,20µM*,-12%[11.6 µM],?,22µM*,·
CCCCN1CC2=C(C1=O)C(c1ccc(O)cc1)NC(=O)N2C (stereo not given),-15%,-19%,3%,·,202%,0%
COCOc1cc(O)c2c(=O)c(OCOC)c(-c3ccc(OCOC)c(OCOC)c3)oc2c1,79µM*,?,-12%,·,?,·
Cc1coc2c1C(=O)C(=O)c1c-2ccc2c1CCCC2(C)C,?,89µM*,-7%[11.6 µM],?,?,22µM*
CCC(C(=O)NC1CCCCC1)n1c(SCc2ccccc2F)nc2ccncc21 (stereo not given),15%,?,2%,1%,27%,?
O=C1c2ccccc2C(=O)c2cc(Cn3cc(-c4cccc(C(F)(F)F)c4)nn3)ccc21,-7%,·,·,·,6%,·
SMILES,Pol kappa inh,POLH inh,WRN inhibitor,L3MBTL1 inh,POLI inh,POLB inh
COC(=O)c1cc(S(=O)(=O)NCCCc2ccco2)c[nH]1,-6%,-8%,-6%,·,1%,27%
CN(CC(=O)Nc1ccccc1C(F)(F)F)C(=O)CCc1nc2sc3c(c2c(=O)[nH]1)CCCC3,-9%,45µM*,7%[11.6 µM],·,?,?
Cc1ccc(CS(=O)(=O)CCC(=O)NCCN(C)Cc2ccccc2)cc1,-8%,-6%,8%,·,34%,8%
CCCCc1cc(=O)oc2cc(C)cc(OC(C)C(=O)NC(Cc3c[nH]c4ccc(O)cc34)C(=O)O)c12 (stereo not given),-21%,0%,-1%,·,-20%,-30%
N=C1C(c2nc3ccccc3[nH]2)=C(O)CN1c1ccccc1,-1%,-16%,-14%,·,3%,13%
COC(=O)CSc1nc(SC)nc2c1sc1nc(-c3ccco3)c3c(c12)CC(C)(C)OC3,-8%,-6%,3%,·,45%,·
CC1=CC(C)(C)N=C(NC#N)N1,0%,-4%,0%,·,13%,-4%
COc1ccc2c(c1)Cc1sc(NC(=O)c3cccc(Cl)c3)nc1-2,-8%[60.1 µM],-16%,·,·,10µM*,1%
O=C(O)c1ccccc1N/N=C/c1cc(Br)cc(Br)c1O,-22%,79µM*,-34%,-2%,?,?
Cc1ccc(C(=O)Sc2cccccc2=O)cc1,-17%,-14%,-18%[57.1 µM],·,?,40µM*
O=C(O)c1cc2cc(Cl)cc(Cl)c2oc1=O,?,?,-34%,-5%,?,79µM*
CCOC(=O)C[n+]1c(C)sc2ccc(OC)cc21,1%,-13%,50µM*,1%,?,21%
O=Nc1c2cc(-c3ccccc3)[nH]nc-2c2ccccc12,-6%,-8%,-4%,-20%,-6%,40µM*
O=C(CC1C(=O)NCCN1Cc1ccccc1)NCCCOc1cccnc1 (stereo not given),-6%,-7%,-8%,·,41%,25%
Cc1nc(-c2ccc(S(=O)(=O)N3CCN(c4ccccc4)CC3)cc2)co1,-7%,3%,6%,·,-10%,3%
COc1ccc(-n2c(-c3ccc(Cl)cc3Cl)n[nH]c2=S)c(OC)c1,0%,-19%,79µM*,-8%,57%,49%
F[B-](F)(F)c1cc2cc(Br)ccc2s1,12%,-4%,-12%,·,8%,·
Cc1ccc2c(c1)-c1c(c(C(=O)N3CCN(c4cc(Cl)ccc4C)CC3)nn1C)CS2,-3%[60.1 µM],-11%,·,·,-9%,0%
O=C(NCc1ccc2c(c1)CCN2C(=O)c1ccncc1)c1ccccc1Cl,-10%[60.1 µM],4%,·,·,-11%,2%
COc1cc2oc(=O)cc(CN3CCN(c4ccc(Cl)c(Cl)c4)CC3)c2cc1Cl,·,·,-6%,·,·,·

# Assay outcomes (PubChem BioAssay)
